Inconclusive results are not listed. The source made the active and inactive calls. Rule for the calls: active = hit-call score of the fitted dose curve at least 0.9, where 1 is the maximum; inconclusive = response in the unintended direction; inactive = score below 0.9.
Target: Estrogen-related receptor gamma (Homo sapiens) (UniProt P62508)
Experiment: ATG_ERRg_TRANS: Attagene TRANS-FACTORIAL HepG2 Assay for human Estrogen-Related Receptor gamma (ERRg) (AID 2282977);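 note: hits increase reporter signal over DMSO so potencies reflect activators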
Settings: HepG2 Attagene TRANS reporter, ERRg transactivation
Outline: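 HepG2 cells transiently transfected with multiplexed GAL4-UAS reporter units driven by chimeric NR-Gal4 proteins; 24 h exposure. Reporter mRNA quantified by RT-PCR, fluorescent labelling, HpaI digestion and capillary electrophoresis; gain of signal vs DMSO.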

Sequence of Estrogen-related receptor gamma (Homo sapiens) (P62508 whole entry, looked up): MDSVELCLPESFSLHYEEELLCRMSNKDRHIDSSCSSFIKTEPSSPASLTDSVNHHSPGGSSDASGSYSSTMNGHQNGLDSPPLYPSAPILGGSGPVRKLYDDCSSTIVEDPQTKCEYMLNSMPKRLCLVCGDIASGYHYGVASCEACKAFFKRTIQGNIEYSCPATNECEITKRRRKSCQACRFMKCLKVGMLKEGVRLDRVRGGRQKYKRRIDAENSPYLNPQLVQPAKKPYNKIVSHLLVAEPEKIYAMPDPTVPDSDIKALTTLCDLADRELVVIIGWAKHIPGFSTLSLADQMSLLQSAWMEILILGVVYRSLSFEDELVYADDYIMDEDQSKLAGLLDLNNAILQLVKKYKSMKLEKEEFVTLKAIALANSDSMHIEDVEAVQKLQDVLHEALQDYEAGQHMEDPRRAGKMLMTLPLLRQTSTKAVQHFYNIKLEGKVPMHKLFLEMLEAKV

Compound | outcome
N#Cc1c(-c2ccc(Cl)cc2)[nH]c(C(F)(F)F)c1Br | inactive
Cc1ccc2c(c1N)C(=O)c1ccccc1C2=O | inactive
OCC(F)(F)OC(F)(F)C(F)(F)OC(F)(F)C(F)(F)OC(F)(F)F | inactive
CC(C)CBr | inactive
O=[N+]([O-])c1ccc(Cl)c(Cl)c1 | inactive
Cc1ccc(N)cc1N | inactive
CCOC(=O)c1ccccc1C(=O)OCC | inactive
c1ccc2c(c1)Nc1ccccc1S2 | inactive
Cc1ccc(C(=O)Cl)cc1 | inactive

Target: Glucocorticoid receptor (Homo sapiens) (UniProt P04150)
Sequence (P04150 whole entry, looked up): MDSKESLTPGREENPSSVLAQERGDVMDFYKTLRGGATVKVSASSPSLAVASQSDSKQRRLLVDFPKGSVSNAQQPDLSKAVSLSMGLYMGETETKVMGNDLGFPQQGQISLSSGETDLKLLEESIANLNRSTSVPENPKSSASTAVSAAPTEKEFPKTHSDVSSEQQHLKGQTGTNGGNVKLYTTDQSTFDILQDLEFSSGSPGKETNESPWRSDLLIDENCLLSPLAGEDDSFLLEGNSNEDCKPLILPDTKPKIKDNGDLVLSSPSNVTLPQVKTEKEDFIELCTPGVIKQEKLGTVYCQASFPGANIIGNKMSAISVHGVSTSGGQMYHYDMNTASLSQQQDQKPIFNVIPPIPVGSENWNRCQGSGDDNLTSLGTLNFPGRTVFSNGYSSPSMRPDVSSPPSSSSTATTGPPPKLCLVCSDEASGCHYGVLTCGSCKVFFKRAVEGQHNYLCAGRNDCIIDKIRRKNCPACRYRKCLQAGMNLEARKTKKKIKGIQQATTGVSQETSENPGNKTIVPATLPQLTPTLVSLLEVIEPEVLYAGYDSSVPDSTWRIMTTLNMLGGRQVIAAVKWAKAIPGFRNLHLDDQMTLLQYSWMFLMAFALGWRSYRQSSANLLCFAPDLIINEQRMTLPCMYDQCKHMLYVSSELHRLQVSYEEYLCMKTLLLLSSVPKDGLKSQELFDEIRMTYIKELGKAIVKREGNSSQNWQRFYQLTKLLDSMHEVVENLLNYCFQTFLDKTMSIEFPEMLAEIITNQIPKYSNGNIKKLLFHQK
Experiment: ATG_GR_TRANS: Attagene TRANS-FACTORIAL HepG2 Assay for human Glucocorticoid Receptor (GR) (AID 2282978);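 note: activators score as hits since higher reporter transcript over DMSO is fitted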
Settings: HepG2 Attagene TRANS GR reporter, mRNA transcription
Outline: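 Transient MRTU transfection of HepG2 (GAL4-UAS reporters, exogenous NR-GAL4 chimeras), 24 h dosing. Readout: reporter transcript via RT-PCR + capillary electrophoresis fluorescence. Positive direction vs DMSO baseline.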

Compound | outcome | AC50
N#Cc1c(-c2ccc(Cl)cc2)[nH]c(C(F)(F)F)c1Br | inactive | 
Cc1ccc2c(c1N)C(=O)c1ccccc1C2=O | inactive | 
OCC(F)(F)OC(F)(F)C(F)(F)OC(F)(F)C(F)(F)OC(F)(F)F | inactive | 
CCCCC(CC)COC(=O)c1c(Br)c(Br)c(Br)c(Br)c1C(=O)OCC(CC)CCCC (stereo unspecified) |  | 14.1 µM (active)
C=CC(=O)OCC(F)(F)C(F)F | inactive | 
O=[N+]([O-])c1cc(Cl)ccc1Cl | inactive | 
O=S(=O)(c1ccc(O)cc1)c1ccc(O)cc1 | inactive | 
CCOC(=O)c1ccccc1N | inactive | 
O=C(O)C(Cl)Cl | inactive | 
Cc1ccc(N)cc1N | inactive | 
OCC(F)(F)OC(F)(F)C(F)(F)OC(F)(F)CO | inactive | 
c1cc2c3c(cccc3c1)CC2 | inactive | 
O=C(O)C1C(C(=O)O)C2(Cl)C(Cl)=C(Cl)C1(Cl)C2(Cl)Cl (stereo unspecified) | inactive | 
CC(O)C#N (stereo unspecified) | inactive | 
Oc1ccc(I)cc1 | inactive | 
CCNc1nc(Cl)nc(NC(C)(C)C)n1 | inactive | 
CCOC(=O)c1ccccc1C(=O)OCC | inactive | 
Cc1ccc(C(=O)Cl)cc1 | inactive | 
COP(=O)(O)OC | inactive | 
CC(Cl)CN(C)C (stereo unspecified) | inactive | 
CC1=C(C(=O)Nc2ccccc2)S(=O)(=O)CCO1 | inactive | 
O=P1(N(CCCl)CCCl)NCCCO1 (stereo unspecified) | inactive | 
Cc1c([N+](=O)[O-])cc2c(c1[N+](=O)[O-])C(C)(C)CC2(C)C | inactive | 
Cc1cc(C)c(C(=O)P(=O)(c2ccccc2)c2ccccc2)c(C)c1 | inactive | 

Target: Bile acid receptor (Homo sapiens) (UniProt Q96RI1)
Sequence (Q96RI1 whole entry, looked up): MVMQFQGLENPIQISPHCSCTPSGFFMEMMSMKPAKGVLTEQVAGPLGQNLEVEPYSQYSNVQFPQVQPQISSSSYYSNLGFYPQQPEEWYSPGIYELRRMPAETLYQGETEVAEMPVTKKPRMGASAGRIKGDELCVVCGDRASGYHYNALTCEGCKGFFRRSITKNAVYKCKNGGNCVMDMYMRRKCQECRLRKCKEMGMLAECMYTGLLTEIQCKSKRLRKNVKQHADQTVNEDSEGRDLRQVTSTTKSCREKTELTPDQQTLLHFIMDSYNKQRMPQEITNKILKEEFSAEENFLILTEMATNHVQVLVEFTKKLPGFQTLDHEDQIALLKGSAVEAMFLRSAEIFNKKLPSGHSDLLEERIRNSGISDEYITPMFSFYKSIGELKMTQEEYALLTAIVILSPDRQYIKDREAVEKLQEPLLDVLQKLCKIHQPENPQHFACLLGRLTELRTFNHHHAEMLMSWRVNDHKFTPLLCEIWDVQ
Experiment: ATG_FXR_TRANS: Attagene TRANS-FACTORIAL HepG2 Assay for Farnesoid X Receptor (FXR) (AID 2282979);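 note: hits raise reporter mRNA above DMSO so AC50 marks FXR activation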
Settings: HepG2 Attagene TRANS FXR-GAL4 reporter transcription
Outline: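 Read-out: fluorescent reporter transcripts quantified by capillary electrophoresis after RT-PCR of total RNA. Source cells were HepG2 transiently carrying chimeric NR-GAL4 plus GAL4-UAS reporter units, dosed 24 h. Activity fitted upward relative to DMSO baseline.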

Compound | outcome
N#Cc1c(-c2ccc(Cl)cc2)[nH]c(C(F)(F)F)c1Br | inactive
Cc1ccc2c(c1N)C(=O)c1ccccc1C2=O | inactive
OCC(F)(F)OC(F)(F)C(F)(F)OC(F)(F)C(F)(F)OC(F)(F)F | inactive
CC(C)(C)c1ccc(O)cc1 | inactive
CC(C)CBr | inactive
CCCCC(CC)COC(=O)c1c(Br)c(Br)c(Br)c(Br)c1C(=O)OCC(CC)CCCC (stereo unspecified) | inactive
O=[N+]([O-])c1ccc(Cl)c(Cl)c1 | inactive
O=[N+]([O-])c1cc(Cl)ccc1Cl | inactive
O=S(=O)(c1ccc(O)cc1)c1ccc(O)cc1 | inactive
CCOC(=O)c1ccccc1N | inactive
Cc1ccc(N)cc1N | inactive
OCC(F)(F)OC(F)(F)C(F)(F)OC(F)(F)CO | inactive
Cn1[nH]nnc1=S | inactive
CC(O)C#N (stereo unspecified) | inactive
Oc1ccc(I)cc1 | inactive
CCNc1nc(Cl)nc(NC(C)(C)C)n1 | inactive
Cc1ccc([N+](=O)[O-])cc1C | inactive
COP(=O)(O)OC | inactive
CC1=C(C(=O)Nc2ccccc2)S(=O)(=O)CCO1 | inactive
Cc1c([N+](=O)[O-])cc2c(c1[N+](=O)[O-])C(C)(C)CC2(C)C | inactive
Cc1cc(C)c(C(=O)P(=O)(c2ccccc2)c2ccccc2)c(C)c1 | inactive

Target: Oxysterols receptor LXR-alpha (Homo sapiens) (UniProt Q13133)
Sequence (Q13133 whole entry, looked up): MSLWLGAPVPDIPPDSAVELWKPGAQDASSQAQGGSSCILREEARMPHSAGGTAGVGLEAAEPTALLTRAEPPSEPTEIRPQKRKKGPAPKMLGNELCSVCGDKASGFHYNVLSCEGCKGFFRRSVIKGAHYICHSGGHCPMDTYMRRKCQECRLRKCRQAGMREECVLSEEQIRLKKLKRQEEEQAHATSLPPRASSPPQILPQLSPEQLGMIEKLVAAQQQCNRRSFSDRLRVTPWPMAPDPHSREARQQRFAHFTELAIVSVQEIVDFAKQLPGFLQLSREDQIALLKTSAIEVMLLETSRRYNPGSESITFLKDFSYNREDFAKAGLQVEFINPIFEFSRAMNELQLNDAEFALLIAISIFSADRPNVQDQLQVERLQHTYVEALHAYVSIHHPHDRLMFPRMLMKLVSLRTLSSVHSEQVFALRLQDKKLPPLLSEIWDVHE
Experiment: ATG_LXRa_TRANS: Attagene TRANS-FACTORIAL HepG2 Assay for human Liver X Receptor alpha (LXRa) (AID 2282980)
Settings: HepG2 Attagene TRANS reporter, LXRa transactivation
Outline: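 Read-out: reporter transcript levels by RT-PCR plus capillary electrophoresis, fluorescence intensity. Transiently transfected HepG2, exogenous NR-GAL4 chimera, GAL4-UAS reporters; 24 h compound exposure. Activity = increase over DMSO negative control.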

Compound | outcome
Cc1ccc2c(c1N)C(=O)c1ccccc1C2=O | inactive
OCC(F)(F)OC(F)(F)C(F)(F)OC(F)(F)C(F)(F)OC(F)(F)F | inactive
CCN(CC)c1ccccc1 | inactive
CC(C)(C)c1ccc(O)cc1 | inactive
CC(C)CBr | inactive
CCCCC(CC)COC(=O)c1c(Br)c(Br)c(Br)c(Br)c1C(=O)OCC(CC)CCCC (stereo unspecified) | inactive
O=[N+]([O-])c1cc(Cl)ccc1Cl | inactive
O=S(=O)(c1ccc(O)cc1)c1ccc(O)cc1 | inactive
CCOC(=O)c1ccccc1N | inactive
O=C(O)C(Cl)Cl | inactive
Nc1ccc(Cl)cc1 | inactive
OCC1CO1 (stereo unspecified) | inactive
O=C(O)C1C(C(=O)O)C2(Cl)C(Cl)=C(Cl)C1(Cl)C2(Cl)Cl (stereo unspecified) | inactive
CC(O)C#N (stereo unspecified) | inactive
c1ccc2c(c1)Nc1ccccc1S2 | inactive
Cc1ccc(C(=O)Cl)cc1 | inactive
CC(Cl)CN(C)C (stereo unspecified) | inactive
CC1=C(C(=O)Nc2ccccc2)S(=O)(=O)CCO1 | inactive
Cc1c([N+](=O)[O-])cc2c(c1[N+](=O)[O-])C(C)(C)CC2(C)C | inactive

Target: Oxysterols receptor LXR-beta (Homo sapiens) (UniProt P55055)
Sequence (P55055 whole entry, looked up): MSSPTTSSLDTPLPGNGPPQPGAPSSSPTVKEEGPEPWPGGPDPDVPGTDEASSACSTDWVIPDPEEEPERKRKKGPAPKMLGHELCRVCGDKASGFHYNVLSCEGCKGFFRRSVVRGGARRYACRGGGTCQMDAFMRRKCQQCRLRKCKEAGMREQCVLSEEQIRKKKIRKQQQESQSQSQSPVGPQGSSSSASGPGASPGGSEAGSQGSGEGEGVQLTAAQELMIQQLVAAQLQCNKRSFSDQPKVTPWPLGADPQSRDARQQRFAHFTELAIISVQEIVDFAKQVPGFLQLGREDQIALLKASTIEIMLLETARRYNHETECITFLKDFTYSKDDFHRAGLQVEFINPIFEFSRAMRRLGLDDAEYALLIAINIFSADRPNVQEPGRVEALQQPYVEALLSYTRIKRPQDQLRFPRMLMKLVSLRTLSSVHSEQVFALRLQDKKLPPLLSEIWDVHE
Experiment: ATG_LXRb_TRANS: Attagene TRANS-FACTORIAL HepG2 Assay for human Liver X Receptor beta (LXRb) (AID 2282981)
Settings: HepG2 Attagene TRANS GAL4-LXRb reporter, mRNA
Outline: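 In this TRANS format, exogenous chimeric NR-Gal4 protein activity, not endogenous factors, drives reporter expression in transfected human HepG2 cells. Exposure lasted 24 h; reporter mRNA was read by fluorescent capillary electrophoresis.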

Compound | outcome
OCC(F)(F)OC(F)(F)C(F)(F)OC(F)(F)C(F)(F)OC(F)(F)F | inactive
Cc1cccc(N)c1 | inactive
CCC1(c2ccccc2)C(=O)N=C(O)NC1=O (stereo unspecified) | inactive
O=[N+]([O-])c1ccccc1 | inactive
CCCCC(CC)COC(=O)c1c(Br)c(Br)c(Br)c(Br)c1C(=O)OCC(CC)CCCC (stereo unspecified) | inactive
O=[N+]([O-])c1ccc(Cl)c(Cl)c1 | inactive
O=S(=O)(c1ccc(O)cc1)c1ccc(O)cc1 | inactive
CCOC(=O)c1ccccc1N | inactive
c1cc2c3c(cccc3c1)CC2 | inactive
OCC1CO1 (stereo unspecified) | inactive
Cn1[nH]nnc1=S | inactive
O=C(O)C1C(C(=O)O)C2(Cl)C(Cl)=C(Cl)C1(Cl)C2(Cl)Cl (stereo unspecified) | inactive
Oc1ccc(I)cc1 | inactive
CCOC(=O)c1ccccc1C(=O)OCC | inactive
c1ccc2c(c1)Nc1ccccc1S2 | inactive
CCOS(=O)(=O)OCC | inactive
CC1=C(C(=O)Nc2ccccc2)S(=O)(=O)CCO1 | inactive
O=P1(N(CCCl)CCCl)NCCCO1 (stereo unspecified) | inactive
